Laboratory results taken from ChEMBL document CHEMBL4513216, “Probing the Open Global Health Chemical Diversity Library for Multistage-Active Starting Points for Next-Generation Antimalarials” (ACS Infect Dis, 2020).
About 2,100 (3.2%) of roughly 65,000 compounds showed an effect of 50% or more. The median lay at about -52%. For the sample, strong results were picked, then their nearest neighbours and some compounds at random.

system: Plasmodium falciparum; assay: Screen against P. falciparum Asexual Blood Stage (ABS), at 5uM; assay type: functional, Dd2; settings: tested at 5 uM

| Structure (SMILES) | INHIBITION |
| --- | --- |
| CN(CCc1ccccc1)Cc1c(C2CCOCC2)[nH]c2ncccc12 | -22.4% |
| CC(C)c1nn(C)c(N(C)C)c1CNCc1ccccc1CO | 44.8% |
| CC(=O)N1CCC(c2nc3ccc(-c4cccc(F)c4)cn3n2)CC1 | -83.5% |
| Cc1ccc(CN2CCC3(C2)C(=O)N(CC2CC2)c2ccccc23)s1 (centres undefined) | -74.8% |
| CN(Cc1ccncc1)CC1CCCN(CCc2ccc(Cl)cc2)C1 (centres undefined) | -23.8% |
| Cn1ccnc1CNC[C@H]1Cn2cc(-c3ccccc3)nc2CO1 | 56.4% |
| CC(C)c1n[nH]c(C2CN(C(=O)Cn3ccccc3=O)CCO2)n1 (centres undefined) | -40.5% |
| CN1Cc2nc[nH]c2C[C@H]1C(=O)NC1CCCCC1 | 53% |
| Cc1c(C(=O)O)cnn1-c1ccc(-c2nc(C(C)(C)C)no2)cn1 | -116% |
| Cc1ccc(F)c(N2CCCC(Nc3nccn4cnnc34)C2=O)c1 (centres undefined) | -141% |
| CC(C)(C)c1nc(CN(CCC2CCCCC2)CC(N)=O)no1 | -85.5% |
| CCc1cc(N2C[C@H](C3CC3)[C@@H](N)C2)nc(N2CCCC2)n1 | 69.6% |
| CCOc1c(F)cccc1C(=O)N(c1cccnc1)C(C)C | -2.56% |
| CCC(CC)C(=O)NCc1cn2cc(Br)ccc2n1 | 1.4% |
| N[C@@H]1c2ccccc2C2(CCN(c3ncccc3C(F)(F)F)CC2)[C@H]1O | -6.42% |
| Cc1noc(C)c1CN(C)C(=O)NC1CCOCC1 | 16% |
| O=C(c1ncoc1C1CC1)N1CCN(CCOc2ccccc2)CC1 | -35.9% |
| Cn1cc(CN2CCC3(CC2)CCN(Cc2ccccn2)CC3)cn1 | -19.8% |
| Cc1cc(-c2nn(C)c(Cl)c2CN2Cc3ccccc3C(O)C2)no1 (centres undefined) | 53.8% |
| c1cnc(N2CCC3(CCN(CC4CCOC4)CC3)C2)nc1 (centres undefined) | -14.7% |
| CCC[C@@H]1CN(S(=O)(=O)c2ccc(C)c(F)c2)C[C@H]1N(C)C | 39.9% |
| COc1cc(CN(C)Cc2cccnc2)c(SC)cc1OC | -61.6% |
| CN1CCN(c2ccncc2S(=O)(=O)N2CCCCC2)CC1 | -92.3% |
| CN1CCN(S(=O)(=O)c2cccnc2)c2cnccc21 | -111% |
| O=S1(=O)CCC(CNc2cc(-c3ccccc3)nc3ccnn23)C1 (centres undefined) | -47.3% |
| O=C(NCCc1ccccn1)[C@@H]1CC[C@@H]2[C@@H](CCN2Cc2ccoc2)O1 | -60.9% |

| Structure (SMILES) | INHIBITION |
| --- | --- |
| Cc1nc(CN2CCCC(N(C)CC3CCCC3)C2)no1 (centres undefined) | -42.4% |
| Cc1ccc(CN2C[C@@H]3C[C@H](C(=O)Nc4cccnc4)[C@H](C2)O3)cc1 | 41.3% |
| CN(C)c1ccc(C(CNS(=O)(=O)c2cccs2)N2CCCC2)cc1 (centres undefined) | 54.2% |
| CCOc1cccc2c1OCC(=O)N(c1ccc3c(c1)OCCO3)C2 | -105% |
| O=C1N(Cc2ccc(F)cc2)CCCC12CCN(C1CCSCC1)C2 (centres undefined) | 9.56% |
| CC(OCC1CC1)C(=O)Nc1cccc(C(=O)Nc2ccncc2)c1 (centres undefined) | -140% |
| COCCNC(=O)c1cc(C(C)C)nc(N2CCCCC2)n1 | -39.9% |
| Cc1ccc(C(=O)O)cc1CNC(=O)CN1CC[C@](C)(O)C(C)(C)C1 | -0.0274% |
| NC(=O)Cn1ccc(O)c(Cc2ccc(Cl)cc2Cl)c1=O | -144% |
| CN1CCO[C@@H]2CN(S(=O)(=O)c3cccs3)CC[C@@H]2C1 | -22.2% |
| c1csc(CN2CCO[C@@H]3CN(C4CCOCC4)C[C@@H]3C2)c1 | -93.2% |
| CS(=O)(=O)N1CC2(CCCN2Cc2ccc(Cl)cc2)Cc2ccccc21 (centres undefined) | -33% |
| CCc1nc(CNc2cc(C)nc(-c3cccnc3)n2)cs1 | -19.9% |
| Cc1cc(CN(C)C(=O)C(c2ccccc2F)N(C)C)ccn1 (centres undefined) | -25.2% |
| Cc1nc(-c2ccccc2)cc(C2CCNCC2)n1 | 57.8% |
| O=C(NCCCNc1ccc(C(F)(F)F)cn1)c1ccc(F)cc1Br | -29.4% |
| COCC1(Nc2nc(C)nc3c2cnn3C)CCCC1 | -142% |
| CCN1CCN(c2ccccc2NC(=O)N(C)C2CCSC2)CC1 (centres undefined) | 37.6% |
| COc1cc(F)ccc1-c1ncccc1NC(=O)C(C)C | -81.8% |
| Cn1ccc(C(=O)NCc2cccc(NC(=O)C3CCC3)c2)cc1=O | -218% |
| CN(CCc1ccccc1)C1CCCN(Cc2nccn2C)C1 (centres undefined) | 22.1% |
| CCN1CCC2(C=C(C(=O)N(C)C)c3ccccc32)CC1 | -0.272% |
| Cc1ccc(C(CNCc2ccc(C#N)cc2)N2CCOCC2)s1 (centres undefined) | 52.3% |
| N#Cc1cccc(NC(=O)C2CCCN2c2nccs2)c1 (centres undefined) | 58.1% |
| Cn1cc(CNCCNc2ncc(Cl)cc2Cl)cn1 | 54% |
| CC(CNC(=O)c1ccc(=O)[nH]n1)N1CCc2ccccc21 (centres undefined) | -120% |

| Structure (SMILES) | INHIBITION |
| --- | --- |
| CC(C)n1c(C2CCCN(CC(N)=O)C2)nc2ccccc21 (centres undefined) | -23.5% |
| c1csc(CN2CC3(CCN(Cc4ccsc4)C3)C2)n1 | -42.4% |
| c1cnc(NCc2noc3c2CN(CCN2CCCC2)CC3)nc1 | -63.3% |
| CSc1ccc(CN(C)C(=O)c2cc3c([nH]c2=O)CCCC3=O)cc1 | -31.6% |
| CCN1CCOCC12CCN(c1nccs1)CC2 | -144% |
| Cc1nc(C2(O)CCCNCC2)sc1CCOc1ccccc1Cl (centres undefined) | 54.5% |
| Cc1cccc(C(C(=O)NC(C)(C)CN2CCCC2)N(C)C)c1 (centres undefined) | 38.5% |
| CCc1nn(-c2cc(Oc3cc(C)ccc3C)ncn2)c(N)c1C#N | -64% |
| CN(C)c1ncc(CNC(=O)Nc2ccccc2F)n1C | -31% |
| Cn1nc2c(cc1=O)CN(CCOc1ccccc1C#N)CC2 | 0.73% |
| C[C@@H]1CN(C2(C(=O)N3CCOCC3)Cc3ccccc3C2)C[C@H](C)O1 | -22.3% |
| CN(Cc1noc(C(C)(C)C)n1)Cc1ccccc1N1CCCC1 | 16.2% |
| OC[C@@H]1CCCN1c1nccc(-c2c[nH]nc2-c2ccncc2)n1 | 68.3% |
| Cc1nnc(Nc2cccc(C3CCN(Cc4ncc[nH]4)CC3)n2)s1 | 31.6% |
| COc1ccccc1OCCNCc1c(C)nn(C)c1N(C)C | 60% |
| O=C(Nc1cccc2c1CCCC2)c1cccnc1N1CCCNCC1 | 53.6% |
| CCCc1cncnc1N1CCC2(CCC(=O)N(CCCO)C2)CC1 | -6.89% |
| CCCn1cc(CNCC(c2ccc(C)s2)N2CCOCC2)cn1 (centres undefined) | 56.8% |
| CCc1nc(CN2CCN(C(=O)C3(C#N)CCCC3)CC2)cs1 | -79.7% |
| CC(=O)Nc1c(C)noc1C=Cc1ccc(S(=O)(=O)N2CCCC2)cc1 | 11.8% |
| NC(=O)CN1CCC(NC(=O)COc2ccc(Cl)c(Cl)c2)CC1 | -138% |
| Cc1c(C)n(Cc2ccncc2)c2nc3c(c(N)c12)CCCC3 | -12.1% |
| CN(C)C(=O)CC1CC2(CCN(Cc3ccsc3)CC2)c2ccccc21 (centres undefined) | 14.2% |
| O=C(O)CCCC(=O)Nc1cnn(COc2ccc(F)cc2Cl)c1 | -39.2% |
| COCC1CC2(CCN(Cc3nccs3)CC2)CN1Cc1ccccn1 (centres undefined) | 1.23% |
| CC(C)[C@H]1CN(C2Cc3ccccc3C2)C[C@@H]1NS(C)(=O)=O | 34.6% |

| Structure (SMILES) | INHIBITION |
| --- | --- |
| Cc1cc(CNC(=O)NCC(O)c2cccc(C(F)(F)F)c2)no1 (centres undefined) | -34.1% |
| CN1CCc2cc(C(CNS(=O)(=O)c3cccs3)N3CCCC3)ccc21 (centres undefined) | 15.5% |
| CCOC(=O)C1CCN(C(=O)CN2CCCC2c2ccccc2C)CC1 (centres undefined) | 28.2% |
| CCn1cc(CNC(=O)CCn2ncc3c(Cl)cccc32)cn1 | -21.7% |
| CNc1nc(N2CCN(C3CCCCC3)C(CCO)C2)nc2c1CCC2 (centres undefined) | -32.3% |
| COc1c(C)cnc(CN2CCC(N(C)C(=O)C(C)OC)CC2)c1C (centres undefined) | -7.99% |
| c1cnn(CCC2CCCCN2Cc2cnc(C3CCCCC3)nc2)c1 (centres undefined) | -9.85% |
| CN1C(Cn2cccn2)C[C@@H]2CN(C(=O)c3cccc(C#N)c3)CC[C@@H]21 (some centres undefined) | -95.8% |
| COCc1ccccc1CNCc1c(C(C)C)nn(C)c1N(C)C | 59.4% |
| COCC1CCN(c2ccnc3ccsc23)C1 (centres undefined) | 45.4% |
| Cc1c(C)n(Cc2ccccn2)c2nc3c(c(N)c12)CCCCC3 | 23.7% |
| CCOc1ncnc2c1CCN(C(=O)NCc1cccnc1)CC2 | -58.1% |
| CN(C)c1ncc(I)c(C2CCCN2C)n1 (centres undefined) | 20.7% |
| COc1ccc(CNCC2CCN(CCO)CC2)cc1F | 58.2% |
| O=C(NCCN1CCC(c2cccs2)CC1)Nc1cccs1 | 64.2% |
| COCC1Cn2nnc(-c3cnn(C)c3)c2CN1Cc1ccco1 (centres undefined) | -88.9% |
| Cc1cc(C2CCCN(CCC(=O)N3CCc4ccccc43)C2)n[nH]1 (centres undefined) | 62.9% |
| O=C(NC1CCC1)[C@@H]1CCO[C@@H]2CCN(CCc3ccccc3)C[C@H]21 | 36.5% |
| O=C(C1CC1)N1CCC2(COCc3cnc(N4CCOCC4)nc32)C1 (centres undefined) | -76.2% |
| CC(C#N)CSc1ccccc1NCC(=O)NC(C1CC1)C1CC1 (centres undefined) | 56.3% |
| CNC(=O)c1cccnc1N1CCC(Oc2ccc(F)cc2)CC1 | -88.2% |
| C=Cn1ncc(CN2C[C@@H]3C[C@@H](O)CN3C[C@@H]2Cc2ccccc2)c1C | -7.65% |
| Cc1cc(N2CCN(C(=O)c3cc(Cl)c[nH]3)CC2)nc(N)n1 | 69.8% |
| O=C(NC1CCCC1)O[C@H]1COCCN(c2nc3ccccc3s2)C1 | -31.6% |
| O=C(c1ccoc1)N1CC[C@@H]2O[C@@H](COCc3ccccn3)CC[C@@H]21 | -109% |
| Cc1ccc(CN2CCC3(CC2)NC(=O)CC3c2ccccc2)s1 (centres undefined) | 53.7% |
